{"source": "PubChem BioAssay AID1508600", "about": "(Functional Genomics Laboratory (NCATS/FGL), 2020)", "note": "In all, about 53,000 sequences went through this assay and about 3,700 (7%) were called active.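 Rule for the calls: active = gene knockdowns whose robust z-score for IL-1 alpha signal is at least 2 or at most -2, so actives lie on both sides; inactive = the rest.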 This excerpt belongs to a sample that is enriched for actives.", "data": [{"experiment": "Components of the Cytosolic LPS Sensing Pathway: Gene Identification via Genome-wide siRNA Screen;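 note: robust z of the log signal after scaling to non-targeting control siRNA wells of the plate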", "settings": "RAW264.7 macrophages, IL-1a HTRF, actives lie on both sides, screened at 100 nM (by protocol), cells primed 5 h with Pam3CSK4 first", "summary_of_the_method": "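Knockdown: 100 nM siRNA, 48h, RAW264.7. Stimulation: Pam3CSK4 5 h, then LipidA via TransIT-TKO 24 h. Output: supernatant IL-1a HTRF, negative-control-normalized, log robust z-score; viability by CellTiter-Glo.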", "values": [{"sequence": "GGCACAGAGAACAAUACUUTT against Npy5r", "z-score": "-0.128 (inactive)"}, {"sequence": "GGGAGCUCCAUUUAAAUUATT against Cnot6", "z-score": "-0.516 (inactive)"}, {"sequence": "GCGAAGAGAUGCUAACUAUTT against Dhx8", "z-score": "-2.86 (active)"}, {"sequence": "GGAAACAUGUCCUCACACATT against Top3b", "z-score": "1.41 (inactive)"}, {"sequence": "GGAAUGUGCCUAAGUUUGGTT against Ufc1", "z-score": "1.08 (inactive)"}, {"sequence": "GGAUCAUCUCUUUGGGCUGTT against Tmem37", "z-score": "0.127 (inactive)"}, {"sequence": "GGGAGAAGGUAAGUGCAUGTT against Golga7b", "z-score": "-0.343 (inactive)"}, {"sequence": "CGGACUAUCUCUAUGAAGATT against Tas2r108", "z-score": "-0.587 (inactive)"}, {"sequence": "CCUAUGUGUACUUCAUCCUTT against Elovl1", "z-score": "2.93 (active)"}, {"sequence": "GAGCAGAGGAUUGAUGCACTT against Nlrp4g", "z-score": "0.918 (inactive)"}, {"sequence": "GGGAGCCAUUUUUACAGACTT against Ffar4", "z-score": "0.405 (inactive)"}, {"sequence": "GGCAAUGGAAGUUGGAACATT against Ptch1", "z-score": "-2.15 (active)"}, {"sequence": "GGCAACAGUGCAUUCAAGUTT against Nptx2", "z-score": "3.39 (active)"}, {"sequence": "GGACACUAUACAAAUUUCGTT against Fank1", "z-score": "-0.109 (inactive)"}, {"sequence": "GCAUACCUCCGUAUUGUGATT against Snx30", "z-score": "-0.868 (inactive)"}, {"sequence": "GGGCUUAUUCUCAGUUCUGTT against Slc17a1", "z-score": "-0.395 (inactive)"}, {"sequence": "GUUGUCCUCUUUGUCAUCATT against Olfr502", "z-score": "-3.63 (active)"}, {"sequence": "GGACUCAUGUUCAACACAGTT against Dimt1", "z-score": "-0.87 (inactive)"}, {"sequence": "GCACGUGGAUCCUAACAAGTT against Exd1", "z-score": "-1.84 (inactive)"}, {"sequence": "GCCAAUGGUCACGAACCUATT against Senp5", "z-score": "-0.217 (inactive)"}, {"sequence": "GGAUCAAAUUACAGAUCUUTT against Eef1e1", "z-score": "1.81 (inactive)"}, {"sequence": "GCUCAGAAAUCGGCUCAGATT against Ssbp2", "z-score": "-1.66 (inactive)"}, {"sequence": "GGUGGAAUUGAAGAGUUCATT against Rcor3", "z-score": "0.24 (inactive)"}, {"sequence": "GGAUCUGUUACUCUGAUACTT against Pias4", "z-score": "0.847 (inactive)"}, {"sequence": "GGUACAGCUUAUGGAUUAATT against Pdgfra", "z-score": "-0.193 (inactive)"}, {"sequence": "GGUCGACAUUGAAGCUAUUTT against Ralyl", "z-score": "-0.517 (inactive)"}, {"sequence": "CCAUAUACCCUUGAAUUCCTT against Tmem185b", "z-score": "0.154 (inactive)"}, {"sequence": "GGCUAUGGAGUUCACCACATT against Krtap5-5", "z-score": "-2.66 (active)"}, {"sequence": "GGCAAAUCUGAACAACAUUTT against Agt", "z-score": "1.16 (inactive)"}, {"sequence": "UUCCAUUCAUAUGUCUUGATT against Tas2r109", "z-score": "0.00348 (inactive)"}, {"sequence": "CCCUCUCUUUGGAUACACATT against Tenm4", "z-score": "-2.98 (active)"}, {"sequence": "CGCACAUGAAGCCACAUAUTT against Plekhb1", "z-score": "-0.176 (inactive)"}, {"sequence": "GGCGAGUUCAGGAGUUUACTT against Fmnl1", "z-score": "2.55 (active)"}, {"sequence": "GGCAGGUUUGGUAACCAGATT against Fut1", "z-score": "0.559 (inactive)"}, {"sequence": "GGACUACCAGUUUUACAUCTT against Ssr1", "z-score": "1.25 (inactive)"}, {"sequence": "AAGCUUCAACAUCAGUUUGTT against Olfr1392", "z-score": "-1.54 (inactive)"}, {"sequence": "CGGUUCUUUUACCAAGAUCTT against Jak3", "z-score": "-0.781 (inactive)"}, {"sequence": "GGCUUCGUAGCUUUACAAATT against Abca6", "z-score": "-0.846 (inactive)"}, {"sequence": "GCCCAUCUGAUGAAUACAATT against Mrto4", "z-score": "1.45 (inactive)"}, {"sequence": "GGUUAUAUCCAUGUGACACTT against Nkg7", "z-score": "-1.15 (inactive)"}, {"sequence": "GCAAUUCAGGUUUACUACATT against Fgg", "z-score": "0.00733 (inactive)"}, {"sequence": "GGAACGUGAAUCUACAGCATT against Tex43", "z-score": "-2.73 (active)"}, {"sequence": "GCUGGAGAUCAUCCUUCAGTT against Rph3al", "z-score": "0.742 (inactive)"}, {"sequence": "GGCUUGAAGUUCAUUUAUUTT against Nkiras2", "z-score": "-1.03 (inactive)"}, {"sequence": "CCUGGUAAAAGACUGGGCUTT against Dnal1", "z-score": "1.76 (inactive)"}, {"sequence": "GCUUCUGAUUAACCUCCAGTT against Olfr1390", "z-score": "-1.49 (inactive)"}, {"sequence": "GCCUUAGGCCUUUGUUUCCTT against Tpgs2", "z-score": "0.124 (inactive)"}, {"sequence": "GCCAGGUGGAACCAAGUAUTT against Zcchc17", "z-score": "-1.67 (inactive)"}, {"sequence": "GGCCAUGGUUAAACCAUAUTT against Pdcl2", "z-score": "0.791 (inactive)"}, {"sequence": "CGGACAAGAUAAAGUGUGUTT against Lypd9", "z-score": "-1.07 (inactive)"}, {"sequence": "CCCAAAGUGCUUUACAAUGTT against Aard", "z-score": "2.1 (active)"}, {"sequence": "GGAGGAUUAUUACAGAAGGTT against Lhx9", "z-score": "1.57 (inactive)"}, {"sequence": "GGUCUUUGUGUCCACCUACTT against Gpr162", "z-score": "0.669 (inactive)"}, {"sequence": "GGCAAUCCAGGCAAUAUCATT against C1qa", "z-score": "-0.808 (inactive)"}]}]}
